Data reported in PMC4336329 (PLoS ONE, 2015).
Screen size: about 310,000 compounds; about 2,200 (0.71%) showed an effect of 50% or more. Effects have a minus sign here. This is one part of a sample in which strong results are shown more often than they occur.

biological target: human ether-à-go-go-related gene (hERG) potassium channel (human, UniProt Q12809); experiment: primary screen, population patch clamp on CHO cells stably expressing hERG; higher = less effect of the substance
Sequence (Q12809 whole entry, looked up): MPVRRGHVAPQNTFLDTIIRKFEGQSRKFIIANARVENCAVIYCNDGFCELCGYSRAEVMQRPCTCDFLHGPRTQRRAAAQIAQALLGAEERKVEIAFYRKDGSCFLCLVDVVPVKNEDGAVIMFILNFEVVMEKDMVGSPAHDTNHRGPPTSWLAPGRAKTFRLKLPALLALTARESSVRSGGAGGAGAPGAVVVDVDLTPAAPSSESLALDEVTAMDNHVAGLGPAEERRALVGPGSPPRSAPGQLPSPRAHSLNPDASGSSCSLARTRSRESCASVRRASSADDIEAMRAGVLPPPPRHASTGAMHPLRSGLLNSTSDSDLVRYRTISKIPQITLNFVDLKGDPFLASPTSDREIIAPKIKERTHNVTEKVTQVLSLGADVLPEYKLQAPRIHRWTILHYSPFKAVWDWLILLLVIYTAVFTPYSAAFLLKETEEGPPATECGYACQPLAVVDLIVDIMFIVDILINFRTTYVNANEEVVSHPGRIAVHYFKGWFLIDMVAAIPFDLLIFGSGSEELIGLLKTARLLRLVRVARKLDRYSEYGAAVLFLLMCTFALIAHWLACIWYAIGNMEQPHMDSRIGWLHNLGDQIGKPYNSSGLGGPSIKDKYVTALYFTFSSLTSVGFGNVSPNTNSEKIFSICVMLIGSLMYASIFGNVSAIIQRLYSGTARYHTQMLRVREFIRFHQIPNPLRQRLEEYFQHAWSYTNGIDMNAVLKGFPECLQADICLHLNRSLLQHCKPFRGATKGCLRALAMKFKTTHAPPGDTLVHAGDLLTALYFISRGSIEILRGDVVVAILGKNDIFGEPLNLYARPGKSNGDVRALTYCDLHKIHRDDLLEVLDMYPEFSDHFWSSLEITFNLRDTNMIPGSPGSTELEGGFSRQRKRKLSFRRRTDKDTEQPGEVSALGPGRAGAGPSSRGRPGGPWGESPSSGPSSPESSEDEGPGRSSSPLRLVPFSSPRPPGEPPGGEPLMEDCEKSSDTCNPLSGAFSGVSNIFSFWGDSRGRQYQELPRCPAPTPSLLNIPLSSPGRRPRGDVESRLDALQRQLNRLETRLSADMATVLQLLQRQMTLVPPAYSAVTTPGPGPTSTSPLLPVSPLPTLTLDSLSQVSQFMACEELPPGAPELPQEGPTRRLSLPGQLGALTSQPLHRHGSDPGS

Compound | hERG current change (%, negative = inhibition) at 1uM
CC(=O)Oc1c(C)c2c3c(c1OC(C)=O)[C@@H](C)CC[C@@H]3[C@@H](C)C[C@H]2C=C(C)C | 11.1%
CCN1CCC(=NNC(=O)CC23CC4CC(CC(C4)C2)C3)CC1 | 11.5%
Cc1nnc(C)c2c(C)n(C(C)c3ccccc3)c(C)c12 (stereo not shown) | -1.28%
CN(C)CCCN(C(=O)C1COc2ccccc2O1)c1nc2ccc(F)cc2s1.Cl (stereo not shown) | -64.9%
O=C(NCc1ccccc1)/C(=C/c1ccc([N+](=O)[O-])cc1)NC(=O)c1ccco1 | -31%
COc1ccc(CC2(CO)CCN(Cc3cnn(-c4ccccc4OC)c3)CC2)cc1 | -48.4%
COc1ccc(NC(=S)N(CCc2ccc(OC)c(OC)c2)Cc2ccccn2)cc1 | 0.952%
C/C=C(\C)C(=O)NCCN1C2=NC[C@H](C(C)C)N2C[C@@H]1Cc1ccc(OC)cc1 | -46.6%
CN(c1ncnc(N)c1[N+](=O)[O-])C1CCCCC1 | 12.5%
COc1ccccc1C(=O)N/C(=C/c1ccc(Br)cc1)C(=O)NCCCn1ccnc1 | -84.8%
CCN1CCN(c2nc(-c3cccs3)nc3ccccc23)CC1 | -66.2%
COc1ccc2c(CCNC(=O)c3ccc([N+](=O)[O-])cc3)c[nH]c2c1 | 12.8%
O=C(CSc1ccc2nnc(-c3ccncc3)n2n1)NCc1ccco1 | -7.28%
CCN1CCN(CCc2nc3cc(NC(=O)COc4ccc(Cl)cc4)ccc3n2C)CC1 | -26.8%
CC1Cn2c(nnc2C23CC4CC(CC(C4)C2)C3)S1 (stereo not shown) | 7.65%
O=C1N(Cc2cccc(Cl)c2)C[C@@H]2C[C@@H](c3cccc4cccnc34)N3CCC[C@@]123 | -63.8%
O=C1CC2(CCN(C(=O)c3ccc(Cl)cc3)CC2)Oc2ccccc21 | -63.7%
CCCCN1C(=O)NC(=O)/C(=C/c2cnc(SC)nc2)C1=O | 7.6%
CC(C)Sc1nnc(-c2ccc(S(=O)(=O)N3CCOCC3)cc2)n1C | 7.81%
Cc1ccc(-n2cccn2)c([C@@H]2C[C@H]3CN(C)C(=O)[C@]34CCCN24)c1 | -15%

Compound | hERG current change (%, negative = inhibition) at 1uM
CCCc1cc(=O)oc2cc(C)cc(OCC(=O)NCc3ccncc3)c12 | -48%
NC(=S)Nc1cccc2cc3ccccc3cc12 | 0.594%
COc1ccc(N2C(=O)CC(NCCNc3ccc([N+](=O)[O-])cn3)C2=O)cc1 (stereo not shown) | -13.7%
CC(C)(C)OC(=O)N[C@H](C(=O)OC(C)(C)C)c1ccc(C(F)(F)F)cc1 | 12.8%
Cc1cccc(NCc2nc3ccccc3n2Cc2ccccc2)c1 | 12%
O=C(CN1CCN(C(=O)C2COc3ccccc3O2)CC1)Nc1ccc(F)cc1 (stereo not shown) | -63.5%
CCOc1ccc(C2=CSC3=NCCN23)cc1Cl | 10.2%
CCO[C@@H]1OC(C(=O)N2CCN(C)CC2)=C[C@H](c2csc3ccccc23)[C@H]1CCCO | 0.669%
O=C(NC(=S)Nc1ccccc1Br)c1ccc2c(c1)OCO2 | -67.9%
CCOc1ccc(CN2CCC(n3nccc3NC(=O)c3ccccc3OC)CC2)cc1 | -89.4%
Cn1nc(C(=O)NCCCN2CCCCC2)c2c1-c1ccccc1SC2 | -24.8%
O=C(c1ccc(S(=O)(=O)c2cccc(Cl)c2)c([N+](=O)[O-])c1)N1CCN(Cc2ccccc2)CC1 | 15.8%
CCCN1CCC(N2CCN(c3ccc([N+](=O)[O-])cc3)CC2)CC1 | -62.7%
N#Cc1nc(-c2ccc(Cl)cc2)oc1NCc1ccco1 | 18.1%
Cc1ccc(Cl)cc1NC(=O)N[C@@H](C)C(=O)O | 9.9%
CCC(C)NC(=O)Cn1nc(Cc2ccncc2)c2ccccc2c1=O (stereo not shown) | 10.1%
C/C(=N\NC(=O)CN1CCN(Cc2ccccc2)CC1)c1ccncc1 | -3.1%
CCOc1cc(/C=C2/C(=N)N3C(=NC2=O)SN=C3S(C)(=O)=O)ccc1OS(=O)(=O)c1ccccc1 | 17.3%
Cc1cc(C(=O)N(C)CC2CCCN(CCc3ccc(F)cc3)C2)c(C)o1 (stereo not shown) | -71.6%
CCOC(=O)c1cc2c(=O)n3ccccc3nc2n(CCCOC)c1=NC(C)=O | -15.6%

Compound | hERG current change (%, negative = inhibition) at 1uM
Cc1cc2c(cc1C)C(c1ccccc1Br)CC(=O)N2 (stereo not shown) | 13.7%
COCCn1c(=NC(=O)c2cccs2)sc2cc(NC(C)=O)ccc21 | 0.283%
OC(CN1CCN(c2ncc(C(F)(F)F)cc2Cl)CC1)c1ccccc1 (stereo not shown) | 1.4%
CCCCN(CC)CCCNC(=O)c1cn(CC)c2ccc(S(=O)(=O)N3CCc4ccccc4C3)cc2c1=O | -71.9%
O=C(CNC(=O)c1nc[nH]c1C(=O)NCC(=O)OCc1ccccc1)OCc1ccccc1 | 10.3%
Fc1ccc(N/N=C/c2ccc(N3CCOCC3)cc2)c(F)c1 | 9.29%
CCOc1ccc2nc(N3CCC(C(=O)N4CCN(C5CCCCC5)CC4)CC3)sc2c1 | -8.64%
Cc1ccc2nc3c(cc(C(=O)NC4CCCC4)c(=N)n3CCCn3ccnc3)c(=O)n2c1 | -2.46%
CN(C)CCCNC(=O)/C(=C/c1ccc(-c2ccc([N+](=O)[O-])cc2)o1)NC(=O)c1ccccc1 | -52.5%
CCCCSc1nnc(-c2ccc(NC(=O)CCc3ccccc3)cc2)n1C | 19.5%
O=c1c2ccccc2ncn1-c1ccc2c(c1)OCCO2 | 2.75%
COc1ccc(/C=N/Nc2ccccc2C(=O)O)cc1Cn1cc([N+](=O)[O-])cn1 | 6.26%
Clc1ccc2c(NCc3ccco3)ncnc2c1 | -1.55%
CC(C)=CCN1CCN(Cc2cccn2-c2ccccn2)CC1CCO (stereo not shown) | -19.9%
NC(=O)Nc1ccccc1C(=O)NCCc1ccccc1 | 9.22%
CCOC(=O)N1CCC(N2CCCC(C(=O)c3cc(C)c(OC)c(C)c3)C2)CC1 (stereo not shown) | -28.1%
CN1N=C(C(=O)NC2CCCc3c2cnn3-c2ccc(F)cc2F)CCC1=O (stereo not shown) | 6.91%
O=C(NCc1n[nH]c(=S)n1-c1cccc(Cl)c1)c1cccs1 | 9.04%
